Assay outcomes deposited in PubChem by National Center for Advancing Translational Sciences (NCATS).
D2 antagonist: antagonists of human D2 dopamine receptor; P14416; HEK293 TREx D2 cells, calcium flux, dopamine EC80; inhibition, % at 10 µM; hit rate 2% among 340,000; AID 485344; in the data active means inhibition above about 30%; inactive means below that, where a call was filed; further: 0% is about no effect
Target sequence (P14416 whole entry, looked up): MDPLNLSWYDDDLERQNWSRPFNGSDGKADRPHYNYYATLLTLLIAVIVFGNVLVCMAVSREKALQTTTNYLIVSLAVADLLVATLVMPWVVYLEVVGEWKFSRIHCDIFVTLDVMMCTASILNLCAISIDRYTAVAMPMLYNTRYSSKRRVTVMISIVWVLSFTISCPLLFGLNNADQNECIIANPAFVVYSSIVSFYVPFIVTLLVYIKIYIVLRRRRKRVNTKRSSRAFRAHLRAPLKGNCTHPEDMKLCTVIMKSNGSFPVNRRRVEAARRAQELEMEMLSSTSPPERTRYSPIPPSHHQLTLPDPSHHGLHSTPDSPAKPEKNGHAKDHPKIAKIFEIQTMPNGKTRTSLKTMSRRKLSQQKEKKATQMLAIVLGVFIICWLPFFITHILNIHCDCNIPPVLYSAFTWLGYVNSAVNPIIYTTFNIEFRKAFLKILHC
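Tetracycline-induced HEK293 T-REx cells expressing D2 force-coupled to calcium signalling were dye-loaded, exposed to compound for 180 s, then challenged with an EC80 of dopamine; calcium flux was followed kinetically for a further 180 s.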
D2 PAM-1: positive allosteric modulators of human D2 dopamine receptor; HEK293 T-REx D2, calcium flux, EC20 dopamine potentiation; potentiation, % at 10 µM; P14416; hit rate 0.34% among 340,000;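 active means potentiation over 3 SD above the plate norm, cut at about 30% in these data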; further: 0% is about no effect
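Using a no-wash calcium dye in inducible, force-coupled HEK293 Trex cells expressing D2, we tracked fluorescence each second for 180 s after compound, then for 180 s after EC20 dopamine to detect augmented signalling.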
D2 ag-1: agonists of human D2 dopamine receptor; P14416; HEK293 T-REx D2 cells, calcium flux agonist mode; hit rate 0.53% among 340,000; activation, % at 2 µM;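 active means activation over 3 SD above normal in the single-dose calcium agonist read, cut at about 30% in these data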; further: 0% is about no effect
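In this primary screen, compounds producing a positive calcium signal within 180 s of addition to tetracycline-induced, force-coupled HEK293 Trex D2 cells are flagged; cells are dye-loaded with a no-wash calcium kit beforehand.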
D2 ag-2: human D2 receptor agonism in beta-arrestin assay; P14416; hit rate 0.084% among 360,000; DiscoveRx PathHunter D2 beta-arrestin, luminescence, 90 min; 100% = 57 uM dopamine signal; activation, % (test concentration not listed); in the data active means activation above about 40%; inconclusive means between about 15% and that limit
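Agonist mode: compounds alone added to overnight-plated D2 PathHunter cells for 90 min at 37 C, with 57 uM final dopamine (EC100) defining full response. Beta-arrestin recruitment detected by chemiluminescent reagent, read after 1 h at ambient temperature.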
D2 PAM-2: potentiates the human D2 dopamine receptor allosterically | potentiation, % (test concentration not listed) | hit rate 0.23% among 360,000 | DiscoveRx D2 beta-arrestin cells, luminescence, 90 min; 100% = 57 uM dopamine signal | P14416; in the data active means potentiation above about 50%; inconclusive means mostly about 30% to 49%
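D2 cells co-treated with compound plus 50 nM dopamine (EC20) for 90 min at 37 deg C to detect potentiation. Beta-arrestin recruitment was read as enzyme-fragment luminescence after 1 h at ambient temperature. Full response was set by 57 uM dopamine.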
Active calls of the source: *; ? = inconclusive; . = no result given. Most compounds without a hit are left out; they make up all but 2.4% or so of the library.

SMILES	D2 antagonist	D2 PAM-1	D2 ag-1	D2 ag-2	D2 PAM-2
O=C(/C=C/c1ccc(OC(F)F)cc1)OCC(=O)N1CCC(c2ccccc2)=N1	39*	-4	3	-1	3
CN1/C(=C/C=C(/C#N)C(N)=O)C(C)(C)c2ccccc21	.	.	.	-7	-19
CN(C)c1ccc(C(CNC(=O)c2ccccc2Cl)N2CCCC2)cc1 (centres undefined)	.	-4	0	.	.
Cc1cc(NC(=O)C(C)SCC(=O)OC(C)C(=O)Nc2ccccc2C)no1 (centres undefined)	14	-13	1	-3	-1
COc1ccc(/C=C2\SC(N)=NC2=O)cc1Br	-8	-2	0	2	0
Cc1ccccc1C(=O)NC1CCN(C(=O)N2CCOCC2)CC1	12	36*	0	-1	-3
N/C(Cc1ccc([N+](=O)[O-])cc1)=N\OC(=O)c1cccc(Br)c1	-10	-1	-2	63*	24
COc1ccc(CCN2CC(C(=O)NCCc3cccnc3)CCC2=O)cc1 (centres undefined)	32*	-6	-1	-3	-3
Cc1ccc(N(C(=O)c2sc(C)nc2C)C(C(=O)NCc2ccco2)c2ccccc2)cc1 (centres undefined)	44*	9	0	-2	-20
C#CCn1cc2c(c1-c1ccccc1)c(=O)n(C)c(=O)n2C	.	.	.	-2	0
COC(=O)C1C(=O)NC(SC)=C(C#N)C1c1ccccc1 (centres undefined)	2	34*	0	-1	0
Cc1ccc(C)c(NC(=O)COC(=O)CC2CC3CCC2C3)c1 (centres undefined)	.	.	.	-1	-6
COc1ccc(-n2c(SCC(=O)Nc3ccccc3)nc3c(c2=O)SCC3)cc1	31*	12	-1	-2	-6
Cc1cc(Br)ccc1NC(=O)CN(C)C(=O)Cn1c(=O)cnc2ccccc21	-17	1	0	0	-16
Cc1ccc2sc(N(Cc3cccnc3)C(=O)CCOc3ccccc3)nc2c1C	.	-2	.	.	.
O=C(C1COc2ccccc2O1)N1CCN(c2ccccc2)CC1 (centres undefined)	41*	-4	0	-1	-13
CCOc1ccc(-c2nnc(SCC(=O)NCc3ccc(C)cc3)nc2-c2ccc(OCC)cc2)cc1	.	-3	0	.	.
CCOc1cccc(CNc2ccc(O)cc2)c1OCc1ccc(Cl)cc1	-15	-7	0	?	91*
CCOc1ccc2[nH]c3c(NCCOC)ncnc3c2c1	-10	31*	-2	-7	12
CCn1c(=O)c(CCC(=O)NCCN2CCOCC2)c(C)c2c(C)nn(-c3ccccc3)c21	1	15	-1	0	-10
CC1CN(CCOc2ccc(F)cc2)CC(C)O1 (centres undefined)	-6	5	-1	-2	-4
Cc1cc(C)c(C#N)c(N2CCN(Cc3ccc4c(c3)OCO4)CC2)n1	98*	-20	0	-6	-37
CN(C)CCNC(=O)c1ccc(COCC(F)(F)F)cc1	16	.	1	1	3
Cc1ccc(CNC(=O)CSc2ncc3c(n2)-c2ccc(Cl)cc2N(Cc2ccccc2)S3(=O)=O)cc1	.	13	.	.	.
COc1ccc(C(=O)O/N=C(\N)c2cccc(C)c2)cc1OC	-3	9	0	?	27
SMILES	D2 antagonist	D2 PAM-1	D2 ag-1	D2 ag-2	D2 PAM-2
Brc1ccccc1OCCCN1CCCCCC1	46*	-18	0	-2	-16
Cc1ccccc1CN1CCC(n2nccc2NC(=O)c2ccc3c(c2)OCO3)CC1	-6	-1	0	-9	-47
CC(=O)N1CCOc2ccc(S(=O)(=O)N3CCC(C(=O)Nc4cc(C)cc(C)c4)CC3)cc21	52*	-12	-1	-2	-23
CN(CCOc1ccc(Cl)cc1)CC(O)c1ccccc1 (centres undefined)	-17	3	-1	-2	-17
CCCS(=O)(=O)c1nc(S(=O)(=O)c2ccc(C)cc2)c(N2CCN(CC)CC2)s1	67*	-23	0	-5	-34
Cc1nc2ccc(NC(=O)C3(C)CCCN(C(C)C)C3)cc2o1 (centres undefined)	.	.	.	-5	-9
COc1cc(C(C)=O)ccc1OCC(O)CN1CCN(c2cc(C)cc(C)c2)CC1 (centres undefined)	58*	-30	1	4	-4
COc1ccc(C(CNC(=O)c2cccc(N(C)C)c2)N2CCCC2)cc1 (centres undefined)	47*	-25	0	-3	-19
CN(C)CCOC(c1ccccc1)c1ccccc1 (tested in a mixture with another compound)	-10	7	-3	-7	-15
Cc1cc(C(=O)OCC(=O)Nc2cc(S(=O)(=O)N(C)C)ccc2C)c2ccccc2n1	37*	-24	2	-2	-15
CCOc1ccccc1NC(=O)c1cccc(NC2=NC3CS(=O)(=O)CC3S2)c1 (centres undefined)	0	3	0	-4	0
CCOC(=O)N1CCN(c2c(NCCc3ccc(OC)c(OC)c3)c(=O)c2=O)CC1	36*	2	0	-1	-3
Cn1c(SCc2ccc(Br)cc2)nc2ccccc2c1=O	-1	-2	1	4	4
COc1cc(Br)c(CC(=O)NC2CC2)cc1OC	17	12	2	-2	-6
COc1cccc(Cn2c(=O)n(Cc3ccco3)c(=O)c3oc4ccccc4c32)c1	.	-8	1	.	.
COc1ccc(C2=NOC(C(=O)NC(C)(C)C)C2)cc1 (centres undefined)	-11	2	1	-3	-1
CN(CC(=O)NCCc1ccccc1)S(=O)(=O)c1cccs1	11	-8	0	-5	-5
CCOC(=O)C1CCN(c2ccccc2CN2CCN(c3ccccc3OCC)CC2)CC1	61*	-18	0	-15	-24
O=C(CBr)c1ccc([N+](=O)[O-])c(CS(=O)(=O)c2ccc(Cl)cc2)c1	6	-2	5	54*	-37
COC(=O)C1CCN(C2CN(Cc3ccc([N+](=O)[O-])cc3)S(=O)(=O)C2)CC1 (centres undefined)	.	.	.	-4	-7
Cc1onc(-c2ccccc2Cl)c1C(=O)O/N=C(\N)c1ccccc1	5	-1	-2	43*	?
O=C(Nc1cccc(Cl)c1)Nc1c[nH]c(=O)[nH]c1=O	34*	-10	0	4	-4
CN1OC[C@@H]2CN(C(=S)NCCc3ccccc3)[C@H](c3ccc(-n4ccnc4)cc3)C[C@@H]21	.	.	.	-1	-7
